The results in this text go back to PubChem BioAssay (NCATS).

Molecules are shown by their SMILES. Where “and” joins values, the source holds several entries; their conditions need not be identical. Equal values may be shown once. Inconclusive results are not listed. Where a call stands in place of a potency, no number is given. Values without a mark were called inactive. Calls of active or inactive are those of the source. Calls come from the whole dose curve; as a rule, active = well fitted curve in the direction sought with a large enough effect; inconclusive = small, poorly fitted or top-dose-only effect, or another doubt; inactive = no such curve, though single readings can be large; an effect the other way counts as inactive or inconclusive.

Chain of Cellular tumor antigen p53 (Homo sapiens) (P04637 whole entry, looked up): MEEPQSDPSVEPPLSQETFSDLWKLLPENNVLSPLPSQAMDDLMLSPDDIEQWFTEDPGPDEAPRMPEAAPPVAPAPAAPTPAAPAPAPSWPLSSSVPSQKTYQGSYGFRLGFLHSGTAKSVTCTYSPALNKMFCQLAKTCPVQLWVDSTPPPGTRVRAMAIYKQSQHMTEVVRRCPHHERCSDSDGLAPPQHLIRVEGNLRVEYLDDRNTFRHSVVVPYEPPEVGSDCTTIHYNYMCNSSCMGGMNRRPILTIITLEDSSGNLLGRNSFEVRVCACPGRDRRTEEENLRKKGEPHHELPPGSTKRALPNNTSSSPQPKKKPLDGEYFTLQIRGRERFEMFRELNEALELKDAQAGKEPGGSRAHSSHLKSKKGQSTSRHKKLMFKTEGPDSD

One assay has as its target Cellular tumor antigen p53 (Homo sapiens) (UniProt P04637). Briefly: Primary qHTS for small molecule compounds that upregulate eGFP-tagged delta133p53alpha (in N-terminal) cells. (AID 2060322).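 Note: cells pre-induced with doxycycline then dosed without doxycycline; nearly all actives have a fitted effect of over 75% in size.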 The note with it: NCI-H358 eGFP-delta133p53alpha fluorescence, 24 h; activation: active compounds read high. In outline: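 NCI-H358 cells pre-induced 24 h with 10 ng/ml doxycycline for eGFP-delta133p53alpha, plated dox-free and exposed 24 h at 37C to titrated compounds. Fixed, Hoechst-stained; gated GFP peak intensity by laser scanning cytometry, normalized to DMSO (0%) and 57.5 uM 5-azacytidine (100%).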
On the technique in general: qHTS replaces the single test concentration by a dilution series.
On to `CCC(C)c1ccc(NC(=O)Cn2cnc3c2c(=O)n(C)c(=O)n3C)cc1` (configuration not stated), for which the activation was 11.5%.
On the same count and under the same terms, next, `O=C(Nc1ccc(N2CCC(C(=O)N3CCOCC3)CC2)cc1)c1cnc(Oc2ccccc2)nc1`: -2.39%; `FC(F)(F)c1cc(C(F)(F)F)c2ccc3nc(-c4nnco4)cn3c2n1`: 5.73%.
On the same count and under the same terms, next, `CCOC(=O)N1CCC(NCCNC(=O)c2ccccc2C)CC1`: 6.68%; `Cc1nc2ccccc2c(-c2ccc3c4c(ccnc24)CCO3)c1[C@H](OC(C)(C)C)C(=O)O`: 0.955%.
The same measure, in the same setting: then `Cc1ccc(CCCO)c(NCc2ccc3nc(NCCCN4CCOCC4)n(Cc4nc(C)ccc4O)c3c2)c1`, with 14.3%.
With `CN(C)c1ccnc2sc3c(=O)n(N4CCCCCC4)cnc3c12`, the activation is -18.1%.
Still for that read-out and setting: next, `O=C(c1c2ccccc2cc2ccccc12)N1CCC(N2CCC[C@@H](C(=O)N3CCOCC3)C2)CC1`: -1.91%; `O=C(NCCN1CCC(n2c(=O)[nH]c3ccccc32)CC1)c1cc2cc(F)ccc2[nH]1`: 23.9%.
The same measure, in the same setting: next, `CC(C)(C)C1CCN(C(=O)n2ncc(C(O)(c3ccccc3)c3ccccc3)n2)CC1`: 6.21%; `Cn1c2ccc(F)cc2c2c(C(=O)N3CCCC3)cn(-c3ccccc3)c(=O)c21`: -5.25%.
The same measure, in the same setting: then `CC(=O)O[C@]1(C(C)=O)CC[C@H]2[C@@H]3CCC4=CC(=O)CCC4=C3[C@@H](c3ccc(N(C)C)cc3)C[C@@]21C`, with -13.8%; and `COc1ccc(-c2cnc3ccc(NCc4ccc(S(N)(=O)=O)cc4)nn23)cc1OC`, with 5.73%.
On to `O=C(Nc1ccc(S(=O)(=O)Nc2ccccc2Cl)c(Cl)c1)c1ccccn1`, for which the activation is 15.8%.
The same measure, in the same setting: next, `Cn1c(CO)c(-c2ccccc2)c2cc([N+](=O)[O-])ccc21`: -4.77%; `Cc1cc(N2CCN([C@@H]3CN[C@H](C(=O)N4CCSC4)C3)CC2)n(-c2ccccc2)n1`: -1.91%; `O=C(O)c1cc(-c2ccccc2)nc2ccccc12`: -7.34% and -10% and -1.43%.
For `O=C(Nc1ccc2[nH]c(=O)oc2c1)C(=O)N1CCC(Cc2ccc(F)cc2)CC1`, the activation was 2.39%.
The same measure, in the same setting: next, `O=C(NCCN1CCOCC1)c1cc2c(Oc3ccc(NC(=O)C4(C(=O)Nc5ccc(F)cc5)CC4)cc3)ccnc2[nH]1`: 10%; `COc1cc(NC(=O)c2cc(C3CC3)on2)c(OC)cc1Cl`: -12.4%; `O=C(NCCCc1ccccc1)C1CCC(CNS(=O)(=O)c2cccc3nsnc23)CC1` (configuration not stated): -3.34%.
The same measure, in the same setting: then `O=S(=O)(Nc1cc(Cl)c(Oc2cnc3ccccc3c2)c(Cl)c1)c1ccc(Cl)cc1Cl`, with -4.77%; and `CC(C)(C)c1ccc(S(=O)(=O)NCc2ccc(C(=O)Nc3cccnc3)cc2)cc1`, with 1.91%; and `Cn1ncnc1COc1nn2c(-c3cc(F)ccc3F)nnc2cc1C(C)(C)C`, with -11.9%.
Same read-out and setting: then `Cc1ccccc1CN1CCn2c1nc1c(c2=O)CN(Cc2ccccc2)CC1`, with 0.477%; and `CCCCCCOC(=O)/N=C(\N)c1ccc(NCc2nc3cc(C(=O)N(CCC(=O)OCC)c4ccccn4)ccc3n2C)cc1`, with -0.955%; and `C[C@@H](NC(=O)c1cc(C(=O)N[C@@H](Cc2ccccc2)[C@H](O)CNC2CC2)cc(N(C)S(C)(=O)=O)c1)c1ccccc1`, with -12.4%.

In another assay the target is Aldehyde dehydrogenase, mitochondrial (Homo sapiens) (UniProt P05091). Briefly: qHTS for Inhibitors of the Aldehyde Dehydrogenase Family (ALDH2) Primary screen (AID 2061308). Note: nearly all actives have a fitted effect of over 55% in size. The note with it: ALDH2 enzyme inhibition qHTS, 1536-well; series mostly up to 56 µM.
As to `CCOC(=O)Nc1cc(-c2ccc(C)c(NS(C)(=O)=O)c2)nn2c(C)nnc12`, the Potency result was “inactive”.
The same measure, in the same setting: then `CSc1ccc(C(=O)N[C@@H]2CCCC[C@@H]2NC(=O)CNC(=O)c2cc(C(F)(F)F)ccc2NC(=O)NC(C)C)cc1`, with “inactive”; and `CC(C)c1ccc(NC(=O)Cn2cnc3c2c(=O)n(C)c(=O)n3C)cc1`, with “inactive”.
Still for that read-out and setting: next, `CC(c1ncncc1F)C(O)(Cn1cncn1)c1ccc(F)cc1F` (configuration not stated): “inactive”; `CC(=O)SCC(=O)c1ccc(NS(=O)(=O)c2ccc(OCCCN(C)C)cc2)nc1`: “inactive”.
`CC(C)(F)C[C@@H](N[C@@H](c1ccc(-c2ccc(S(C)(=O)=O)cc2)cc1)C(F)(F)F)C(=O)NC1(C#N)CC1`: the Potency entry was “inactive”.
On the same count and under the same terms, next, `O=C(O)c1ccccc1NC(=O)N1CCC(c2ccccc2C(F)(F)F)CC1`: “inactive”; `CCCCOc1ccc(-c2cncc(C(=O)NCc3cccnc3N3CCOCC3)c2)cc1Cl`: “inactive”.
Still for that read-out and setting: next, `CCCCS(=O)(=O)NC(Cc1ccc(OCCCCC2CCNCC2)cc1)C(=O)O` (configuration not stated): “inactive”.
Same read-out and setting: next, `O=C(NCCCn1ccnc1)c1cc(-c2ccco2)on1`: “inactive”.
In the case of `CN1CCN(Cc2ccc(NC(=O)Cc3ccc(Oc4cc(NC(=O)C5CC5)ncn4)cc3)cc2C(F)(F)F)CC1`, the Potency entry was “inactive”.
Consider `c1ccc(CN(CC2=NCCN2)c2ccccc2)cc1`, for which the Potency result is “inactive”.
As to `COc1cc(C(=O)NCC2(N(C)C)CCCC2)cc(OC)c1OCc1ccccc1`, the Potency entry is “inactive”.
On the same count and under the same terms, then `CCC(C)c1ccc(NC(=O)Cn2cnc3c2c(=O)n(C)c(=O)n3C)cc1` (configuration not stated), with “inactive”; and `O=C(Nc1ccc(N2CCC(C(=O)N3CCOCC3)CC2)cc1)c1cnc(Oc2ccccc2)nc1`, with “inactive”; and `FC(F)(F)c1cc(C(F)(F)F)c2ccc3nc(-c4nnco4)cn3c2n1`, with “inactive”.
The same measure, in the same setting: then `CCOC(=O)N1CCC(NCCNC(=O)c2ccccc2C)CC1`, with “inactive”.
As for `Cc1nc2ccccc2c(-c2ccc3c4c(ccnc24)CCO3)c1[C@H](OC(C)(C)C)C(=O)O`, the Potency entry was “inactive”.
The same measure, in the same setting: next, `Cc1ccc(CCCO)c(NCc2ccc3nc(NCCCN4CCOCC4)n(Cc4nc(C)ccc4O)c3c2)c1`: “inactive”; `CN(C)c1ccnc2sc3c(=O)n(N4CCCCCC4)cnc3c12`: “inactive”.
On to `O=C(c1c2ccccc2cc2ccccc12)N1CCC(N2CCC[C@@H](C(=O)N3CCOCC3)C2)CC1`, for which the Potency entry was “inactive”.
As to `O=C(NCCN1CCC(n2c(=O)[nH]c3ccccc32)CC1)c1cc2cc(F)ccc2[nH]1`, the Potency entry is “inactive”.
Same read-out and setting: next, `CC(C)(C)C1CCN(C(=O)n2ncc(C(O)(c3ccccc3)c3ccccc3)n2)CC1`: “inactive”; `Cn1c2ccc(F)cc2c2c(C(=O)N3CCCC3)cn(-c3ccccc3)c(=O)c21`: “inactive”.
The same measure, in the same setting: next, `CC(=O)O[C@]1(C(C)=O)CC[C@H]2[C@@H]3CCC4=CC(=O)CCC4=C3[C@@H](c3ccc(N(C)C)cc3)C[C@@]21C`: “inactive”; `COc1ccc(-c2cnc3ccc(NCc4ccc(S(N)(=O)=O)cc4)nn23)cc1OC`: “inactive”; `O=C(Nc1ccc(S(=O)(=O)Nc2ccccc2Cl)c(Cl)c1)c1ccccn1`: “inactive”.
Still for that read-out and setting: next, `Cn1c(CO)c(-c2ccccc2)c2cc([N+](=O)[O-])ccc21`: “inactive”; `Cc1cc(N2CCN([C@@H]3CN[C@H](C(=O)N4CCSC4)C3)CC2)n(-c2ccccc2)n1`: “inactive”; `O=C(O)c1cc(-c2ccccc2)nc2ccccc12`: “inactive”.
With `O=C(Nc1ccc2[nH]c(=O)oc2c1)C(=O)N1CCC(Cc2ccc(F)cc2)CC1`, the Potency result is “inactive”.
On the same count and under the same terms, next, `O=C(NCCN1CCOCC1)c1cc2c(Oc3ccc(NC(=O)C4(C(=O)Nc5ccc(F)cc5)CC4)cc3)ccnc2[nH]1`: “inactive”.
`COc1cc(NC(=O)c2cc(C3CC3)on2)c(OC)cc1Cl`: the Potency result was “inactive”.
The same measure, in the same setting: then `O=C(NCCCc1ccccc1)C1CCC(CNS(=O)(=O)c2cccc3nsnc23)CC1` (configuration not stated), with “inactive”; and `O=S(=O)(Nc1cc(Cl)c(Oc2cnc3ccccc3c2)c(Cl)c1)c1ccc(Cl)cc1Cl`, with “inactive”; and `CC(C)(C)c1ccc(S(=O)(=O)NCc2ccc(C(=O)Nc3cccnc3)cc2)cc1`, with “inactive”.
On the same count and under the same terms, then `Cn1ncnc1COc1nn2c(-c3cc(F)ccc3F)nnc2cc1C(C)(C)C`, with “inactive”; and `Cc1ccccc1CN1CCn2c1nc1c(c2=O)CN(Cc2ccccc2)CC1`, with “inactive”; and `CCCCCCOC(=O)/N=C(\N)c1ccc(NCc2nc3cc(C(=O)N(CCC(=O)OCC)c4ccccn4)ccc3n2C)cc1`, with “inactive”.
As to `C[C@@H](NC(=O)c1cc(C(=O)N[C@@H](Cc2ccccc2)[C@H](O)CNC2CC2)cc(N(C)S(C)(=O)=O)c1)c1ccccc1`, the Potency result is “inactive”.
